Records with an inconclusive call do not appear. The source made the active and inactive calls.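 How the source made its calls, unless noted: active means GFP response, as percent of the DMSO control, above the screen-wide mean plus 3 SD, about 139; inconclusive means no response measured because the compound's own fluorescence interfered; inactive means the rest.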
Assays:
[1] = rapamycin-like changes in RPL19A-GFP expression – cell-based, S. cerevisiae, multiplex flow cytometry, primary screen (AID 1862; in the data active means percent of DMSO control GFP below about 86%;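 further: lower values mimic rapamycin by blocking the RPL19A rise seen in DMSO cells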); conditions: S. cerevisiae RPL19A-GFP strain, flow cytometry fluorescence, 3 h; at 10 µM; stronger effect = lower value
[2] = TOR pathway GLN3 branch reporter MEP2-GFP changes – S. cerevisiae, multiplex flow cytometry, primary screen (AID 1867);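 further: median GFP channel fluorescence of barcode-gated MEP2-GFP cells measured by flow cytometry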; conditions: S. cerevisiae MEP2-GFP strain, 3 h, at 10 µM, stronger effect = higher value, 100% means same as DMSO wells
[3] = TOR pathway RTG branch CIT2 reporter changes – S. cerevisiae, GFP fusion, multiplex flow cytometry, primary screen (AID 1870;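 active means percent response above a set limit, the screen-wide mean plus 3 SD, cut at about 130% in these data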;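 further: barcoded CIT2-GFP strain pooled with four other GFP strains with rapamycin as positive control; median GFP fluorescence per well over plate mean of DMSO wells so 100% = DMSO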); conditions: S. cerevisiae CIT2-GFP expression, 3 h, at 10 µM, stronger effect = higher value
[4] = TOR pathway LAP4-GFP level changes – S. cerevisiae, multiplex flow cytometry, primary screen (AID 1873;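 active means GFP signal, as percent of the solvent control, above the screen mean plus 3 SD, about 149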); conditions: S. cerevisiae LAP4-GFP expression, 3 h, at 10 µM, stronger effect = higher value
[5] = yeast AGP1-GFP level changes, GLN3 branch – cell-based, multiplex flow cytometry, S. cerevisiae, primary screen (AID 1887;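 active means GFP signal above the screen-wide mean plus 3 SD, that is over about 124.5% of the solvent control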;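 further: AGP1-GFP fusion strain of S. cerevisiae within a five-strain barcoded multiplex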); conditions: 3 h, at 10 µM, stronger effect = higher value
[6] = reduced mouse 2C T cell binding to pMHC/ICAM-1 vesicles – MLPCN validation set, flow cytometry, LFA-1/ICAM-1 modulator project, pilot screen (AID 2523;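 active means response below a set limit, under 55% cells CD8-positive and vesicle-bound, and CD8 cells' 90th-percentile brightness under 279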;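 on vesicle binding response: mean PE anti-B7-1 fluorescence of CD8+ cells relative to row control; 100% = QL9-loaded vesicles with DMSO vehicle in the same plate row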); conditions: 2C mouse CD8+ T cells, at 7 µM, stronger effect = lower value; double positive events: measured here: CD8+/vesicle+ event percentage
[7] = target: Integrin beta-1 (Homo sapiens) + Integrin alpha-4 (Homo sapiens) (UniProt P13612+P05556); assay: alpha4beta1 integrin LIBS antibody binding reduction – U937 cells, HUTS-21 mAb, flow cytometry, validation set, VLA-4 allosteric modulator project, pilot screen (AID 2674;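 active means inhibition above 50%, about 3 SD of the validation set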;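 further: antibody binding induced by the VLA-4 ligand LDV present at three times its Kd; 0% = LDV ligand with antibody and no compound and 100% = antibody without LDV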); conditions: HUTS-21 LIBS mAb binding, at 6.7 µM, stronger effect = higher value, binding induced by LDV ligand
[8] = calorie-restriction mimetic ROS inhibitors, yeast – validation compound set, pilot screen (AID 2706;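 active means superoxide response below 65% of plate, a cut near 3 SD across the whole screen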;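 further: yeast exposed to compound for one week at 30 degrees C before staining; 100% = mean of all compound wells on the same plate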); conditions: S. cerevisiae aging, superoxide DHE fluorescence; at 10 µM, stronger effect = lower value
[9] = target: Beta-adrenergic receptor kinase 1 (Homo sapiens) (UniProt P25098); assay: GRK2 binders displacing RNA aptamer, biochemical, validation, human GRK2, bead flow cytometry (AID 488806;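 active means aptamer binding inhibition above 30%, about 3 SD of noise from non-fluorescent compounds; inactive means inhibition at or below 30%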); conditions: bead-bound GRK2, FAM-aptamer displacement, at 10 µM, stronger effect = higher value
[10] = target: AP-2 complex subunit beta (Homo sapiens) (UniProt P63010); assay: beta-arrestin/AP2 interaction blockers – biochemical, validation set, GST-AP2 beads, flow cytometry, pilot screen (AID 504541;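 active means inhibition above 54%, about 3 SD of non-fluorescent compounds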;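 further: AP2 carries R879A mutation and is captured from E. coli lysate; bead-bound FITC arrestin peptide fluorescence measuring arrestin peptide binding to AP2; 0% = DMSO wells and 100% = excess unlabeled arrestin peptide control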); conditions: FITC arrestin peptide, at 10 µM, stronger effect = higher value, AP2 beta2 appendage fragment, R879A mutant
[11] = cytosolic pH regulators acting via V-ATPase – S. cerevisiae, pHLuorin, HTS validation (AID 504600; in the data active means response above about 15%;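 further: plate controls were DMSO for no effect and reference compound for full effect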); conditions: V-ATPase proton transport, at 10 µM, stronger effect = higher value
[12] = test system: anti-desmoglein-3 scFv antibody binding to human DSG3; assay: blockers of pathogenic pemphigus antibody–desmoglein-3 binding – biochemical, validation compound set, bead-based, flow cytometry, pilot screen (AID 588368;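 active means binding below the plate cutoff, the plate median minus 3 SD, with a reading above zero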;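 further: signal is the median channel fluorescence of bead-bound GFP antibody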); conditions: Protein G beads, DSG3-Fc, scFv-GFP binding, at 10 µM, stronger effect = lower value
[13] = Nile Red efflux blockade in pump-expressing yeast – validation compound set, multiplex, phenotypic, pilot screen (AID 588506;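 active means efflux inhibition above 0.42, the validation set average plus 4 SD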;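 further: Nile Red retained in cells so higher fluorescence means more efflux inhibition; 0 = negative control wells and 1 = enniatin B 25 µM full block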); conditions: S. cerevisiae pump-expressing triplex, Nile Red efflux flow cytometry; at 10 µM; stronger effect = higher value; the pumps come from Candida albicans
[14] = target: ATP-binding cassette sub-family B member 6 (Homo sapiens) (UniProt Q9NP58); assay: blockers of ABCB6-driven porphyrin uptake – K562-ABCB6 cells, flow cytometry, validation set, pilot screen (AID 588550;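 active means inhibition above the screen-wide mean plus 3 SD, about 51%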;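 further: 0% = DMSO wells and 100% = benzethonium chloride 70 µM positive control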); conditions: K562-ABCB6 porphyrin accumulation, 1 h, at 10 µM, stronger effect = higher value
[15] = AML differentiation inducers, ER-HoxA9 marrow cells – cell-based, GFP/MAC1 double positive, flow cytometry, validation set, primary screen (AID 588685;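 active means differentiation response of at least 50%, scaled between solvent and reference control, from cells with both markers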;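 further: compound exposure lasts four days before antibody staining and flow analysis; 0% = DMSO wells and 100% = 5 µM fulvestrant positive control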); conditions: stronger effect = higher value, normalized: vehicle 0, fulvestrant 100
[16] = target: Beta-2 adrenergic receptor (Homo sapiens) (UniProt P07550); assay: agonist-induced loss of surface beta2AR – cell-based, FAP fluorogen, flow cytometry, validation set, pilot screen (AID 504459;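 active means percent response above 42, roughly 3 SD of non-fluorescent test compounds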;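 further: agonist-driven loss of surface beta2AR via internalization measured by FAP dye flow cytometry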); conditions: Am2.2-beta2AR cells, at 10 µM, stronger effect = higher value
Sequence of Beta-2 adrenergic receptor (Homo sapiens) (P07550 whole entry, looked up): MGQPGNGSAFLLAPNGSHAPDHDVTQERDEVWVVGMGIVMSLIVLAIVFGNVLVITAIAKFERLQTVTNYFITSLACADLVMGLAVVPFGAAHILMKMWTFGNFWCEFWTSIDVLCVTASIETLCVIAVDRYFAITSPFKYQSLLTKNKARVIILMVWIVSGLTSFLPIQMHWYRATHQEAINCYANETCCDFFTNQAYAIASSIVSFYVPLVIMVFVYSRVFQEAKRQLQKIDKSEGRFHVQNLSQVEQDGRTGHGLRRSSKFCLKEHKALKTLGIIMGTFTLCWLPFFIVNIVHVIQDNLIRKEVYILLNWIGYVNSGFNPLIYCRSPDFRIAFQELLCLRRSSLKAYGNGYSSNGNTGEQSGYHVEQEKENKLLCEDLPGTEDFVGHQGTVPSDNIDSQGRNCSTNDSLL

Sequence of ATP-binding cassette sub-family B member 6 (Homo sapiens) (Q9NP58 whole entry, looked up): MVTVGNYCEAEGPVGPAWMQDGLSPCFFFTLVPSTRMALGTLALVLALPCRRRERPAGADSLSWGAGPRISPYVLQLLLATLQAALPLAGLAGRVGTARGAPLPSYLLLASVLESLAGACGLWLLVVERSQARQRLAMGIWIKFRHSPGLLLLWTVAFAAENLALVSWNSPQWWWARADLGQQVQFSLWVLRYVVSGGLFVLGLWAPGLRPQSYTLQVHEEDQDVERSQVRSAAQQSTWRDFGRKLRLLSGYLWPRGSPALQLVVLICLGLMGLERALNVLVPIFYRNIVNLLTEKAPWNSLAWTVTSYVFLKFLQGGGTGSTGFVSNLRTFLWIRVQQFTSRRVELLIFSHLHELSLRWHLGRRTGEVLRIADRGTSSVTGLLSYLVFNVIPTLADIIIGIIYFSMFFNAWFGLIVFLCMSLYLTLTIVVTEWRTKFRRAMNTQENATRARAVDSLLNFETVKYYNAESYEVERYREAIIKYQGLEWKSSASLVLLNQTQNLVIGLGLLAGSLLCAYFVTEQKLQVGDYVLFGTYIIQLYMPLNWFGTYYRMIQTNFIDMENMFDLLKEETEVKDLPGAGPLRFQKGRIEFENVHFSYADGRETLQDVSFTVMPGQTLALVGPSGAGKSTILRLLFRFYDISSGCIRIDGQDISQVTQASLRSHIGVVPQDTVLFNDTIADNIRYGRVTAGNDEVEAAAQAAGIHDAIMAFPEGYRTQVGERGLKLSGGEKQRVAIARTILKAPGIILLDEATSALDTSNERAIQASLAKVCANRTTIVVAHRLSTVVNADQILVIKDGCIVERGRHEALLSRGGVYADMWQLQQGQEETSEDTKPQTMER
Sequence of Integrin beta-1 (Homo sapiens) + Integrin alpha-4 (Homo sapiens) (P05556 whole entry, looked up): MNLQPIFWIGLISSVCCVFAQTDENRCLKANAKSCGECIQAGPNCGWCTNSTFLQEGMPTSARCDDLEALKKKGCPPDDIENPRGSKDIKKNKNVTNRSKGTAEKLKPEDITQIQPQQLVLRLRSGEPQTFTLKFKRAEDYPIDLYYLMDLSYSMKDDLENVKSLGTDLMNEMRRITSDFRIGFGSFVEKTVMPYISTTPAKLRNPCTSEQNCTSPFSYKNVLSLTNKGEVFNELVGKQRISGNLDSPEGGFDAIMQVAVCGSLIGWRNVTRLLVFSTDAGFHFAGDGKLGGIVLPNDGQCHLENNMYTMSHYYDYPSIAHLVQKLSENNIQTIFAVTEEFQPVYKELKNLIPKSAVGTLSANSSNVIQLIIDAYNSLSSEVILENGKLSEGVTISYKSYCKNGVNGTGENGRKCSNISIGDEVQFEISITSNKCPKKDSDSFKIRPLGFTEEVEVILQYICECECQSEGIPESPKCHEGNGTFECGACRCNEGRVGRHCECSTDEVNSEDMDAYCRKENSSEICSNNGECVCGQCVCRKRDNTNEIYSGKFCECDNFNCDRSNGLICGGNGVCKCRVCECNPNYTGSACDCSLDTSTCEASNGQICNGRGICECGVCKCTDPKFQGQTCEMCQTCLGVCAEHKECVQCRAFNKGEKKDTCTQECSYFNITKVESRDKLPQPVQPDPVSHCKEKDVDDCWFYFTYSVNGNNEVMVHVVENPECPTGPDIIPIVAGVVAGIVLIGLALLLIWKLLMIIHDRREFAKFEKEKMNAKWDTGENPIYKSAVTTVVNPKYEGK
Sequence of Integrin beta-1 (Homo sapiens) + Integrin alpha-4 (Homo sapiens) (P13612 whole entry, looked up): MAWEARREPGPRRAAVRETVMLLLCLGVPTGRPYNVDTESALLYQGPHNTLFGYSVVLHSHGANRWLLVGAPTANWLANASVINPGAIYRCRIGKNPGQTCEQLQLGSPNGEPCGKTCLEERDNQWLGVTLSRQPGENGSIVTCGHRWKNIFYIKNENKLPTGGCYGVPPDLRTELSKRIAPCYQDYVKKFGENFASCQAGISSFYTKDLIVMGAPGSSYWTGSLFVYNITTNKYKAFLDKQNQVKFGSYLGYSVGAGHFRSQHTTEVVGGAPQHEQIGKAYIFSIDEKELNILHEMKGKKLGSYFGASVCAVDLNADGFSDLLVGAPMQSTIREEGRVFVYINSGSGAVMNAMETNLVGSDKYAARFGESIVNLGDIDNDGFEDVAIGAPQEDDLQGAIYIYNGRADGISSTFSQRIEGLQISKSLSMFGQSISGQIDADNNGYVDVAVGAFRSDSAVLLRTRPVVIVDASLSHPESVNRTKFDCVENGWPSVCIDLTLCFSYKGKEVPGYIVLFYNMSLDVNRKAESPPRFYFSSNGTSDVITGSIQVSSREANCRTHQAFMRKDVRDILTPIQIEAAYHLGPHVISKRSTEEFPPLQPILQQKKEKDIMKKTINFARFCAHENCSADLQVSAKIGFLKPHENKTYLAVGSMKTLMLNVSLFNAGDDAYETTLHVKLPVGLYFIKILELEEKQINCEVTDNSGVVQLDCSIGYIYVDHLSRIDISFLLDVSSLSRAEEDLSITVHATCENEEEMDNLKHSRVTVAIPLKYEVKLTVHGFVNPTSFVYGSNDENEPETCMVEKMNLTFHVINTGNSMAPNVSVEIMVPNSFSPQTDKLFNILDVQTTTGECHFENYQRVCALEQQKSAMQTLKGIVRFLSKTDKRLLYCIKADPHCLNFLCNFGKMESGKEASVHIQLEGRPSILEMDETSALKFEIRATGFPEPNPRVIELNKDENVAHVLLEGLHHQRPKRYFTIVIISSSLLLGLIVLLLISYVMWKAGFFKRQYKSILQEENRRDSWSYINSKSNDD
Sequence of AP-2 complex subunit beta (Homo sapiens) (P63010 whole entry, looked up, the tested form may be a part, one chain of several): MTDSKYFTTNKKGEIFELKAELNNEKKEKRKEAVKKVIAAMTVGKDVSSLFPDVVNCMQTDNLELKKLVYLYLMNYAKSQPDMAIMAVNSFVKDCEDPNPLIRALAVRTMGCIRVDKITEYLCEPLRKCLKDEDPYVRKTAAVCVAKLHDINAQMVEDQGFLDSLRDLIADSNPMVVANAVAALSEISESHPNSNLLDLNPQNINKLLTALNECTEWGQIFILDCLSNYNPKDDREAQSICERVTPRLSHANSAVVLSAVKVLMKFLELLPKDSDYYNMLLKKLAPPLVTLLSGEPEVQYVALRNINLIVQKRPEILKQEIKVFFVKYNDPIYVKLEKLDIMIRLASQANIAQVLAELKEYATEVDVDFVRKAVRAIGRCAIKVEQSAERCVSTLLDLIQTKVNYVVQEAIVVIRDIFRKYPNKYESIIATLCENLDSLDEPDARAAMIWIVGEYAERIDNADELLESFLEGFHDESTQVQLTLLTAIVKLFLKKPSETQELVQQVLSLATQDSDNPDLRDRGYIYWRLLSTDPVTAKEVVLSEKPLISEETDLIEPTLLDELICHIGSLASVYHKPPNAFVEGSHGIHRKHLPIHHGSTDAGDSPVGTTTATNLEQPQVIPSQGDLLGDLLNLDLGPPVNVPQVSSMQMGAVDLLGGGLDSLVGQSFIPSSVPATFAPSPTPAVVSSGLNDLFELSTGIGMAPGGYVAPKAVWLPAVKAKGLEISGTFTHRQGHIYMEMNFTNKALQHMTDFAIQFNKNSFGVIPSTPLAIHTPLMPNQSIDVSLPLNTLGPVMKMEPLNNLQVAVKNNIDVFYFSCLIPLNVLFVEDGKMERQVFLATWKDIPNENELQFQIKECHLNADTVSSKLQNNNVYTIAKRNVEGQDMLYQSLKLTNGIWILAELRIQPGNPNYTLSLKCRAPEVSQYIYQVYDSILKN
Sequence of Beta-adrenergic receptor kinase 1 (Homo sapiens) (P25098 whole entry, looked up): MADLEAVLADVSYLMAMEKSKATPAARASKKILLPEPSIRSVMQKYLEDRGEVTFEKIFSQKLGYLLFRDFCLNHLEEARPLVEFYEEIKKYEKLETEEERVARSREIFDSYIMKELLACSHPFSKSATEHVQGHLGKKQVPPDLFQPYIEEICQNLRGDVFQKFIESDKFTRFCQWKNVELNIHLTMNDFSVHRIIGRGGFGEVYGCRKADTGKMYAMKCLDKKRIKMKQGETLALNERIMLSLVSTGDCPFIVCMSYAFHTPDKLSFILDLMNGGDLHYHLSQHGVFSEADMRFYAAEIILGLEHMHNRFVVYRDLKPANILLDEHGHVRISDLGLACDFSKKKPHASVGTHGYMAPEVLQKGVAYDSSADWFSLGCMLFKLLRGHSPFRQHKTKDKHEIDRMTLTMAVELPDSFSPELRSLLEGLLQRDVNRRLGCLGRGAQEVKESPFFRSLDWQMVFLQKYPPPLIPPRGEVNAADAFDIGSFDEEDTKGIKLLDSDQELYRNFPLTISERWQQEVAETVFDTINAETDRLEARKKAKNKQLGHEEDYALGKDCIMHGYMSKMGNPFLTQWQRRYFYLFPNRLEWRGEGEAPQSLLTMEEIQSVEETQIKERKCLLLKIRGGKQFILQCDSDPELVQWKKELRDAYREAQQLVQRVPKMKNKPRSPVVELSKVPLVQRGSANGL

COc1ccc2oc(=O)c(-c3nc(C)cs3)cc2c1
inactive: percent of DMSO control GFP [1] 98% | GFP response vs DMSO [2] 101% | percent response of DMSO control [3] 96.9% | GFP response vs DMSO [4] 106% | GFP response, % of DMSO [5] 88.2% | vesicle binding response [6] 204% | inhibition [7] 9.09% | superoxide response (% of plate) [8] 89.3% | aptamer binding inhibition [9] 6% | inhibition [10] -7.03% | response [11] -3.63% | binding (% of control) [12] 92.6% | efflux inhibition (fraction of control) [13] -0.05 | inhibition [14] 7% | differentiation response [15] -1.82%
54.8%: double positive events [6]

CC(=O)O[C@H]1CSC[C@H]1NC(=O)c1ccccc1
inactive: percent of DMSO control GFP [1] 101% | GFP response vs DMSO [2] 91.8% | percent response of DMSO control [3] 106% | GFP response vs DMSO [4] 102% | GFP response, % of DMSO [5] 101% | vesicle binding response [6] 233% | inhibition [7] -7.7% | superoxide response (% of plate) [8] 104% | aptamer binding inhibition [9] -6% | inhibition [10] -16.1% | response [11] -9.38% | binding (% of control) [12] 102% | efflux inhibition (fraction of control) [13] -0.28 | inhibition [14] 12% | differentiation response [15] -13.1%
60.9%: double positive events [6]

C/C(=N/N1CCN(Cc2cccc3ccccc23)CC1)c1cccnc1
58.2%: double positive events [6]
inactive: percent of DMSO control GFP [1] 101% | GFP response vs DMSO [2] 102% | percent response of DMSO control [3] 98.8% | GFP response vs DMSO [4] 99.4% | GFP response, % of DMSO [5] 96.6% | vesicle binding response [6] 182% | inhibition [7] -1.17% | superoxide response (% of plate) [8] 102% | aptamer binding inhibition [9] 1% | inhibition [10] 6.25% | response [11] -3.49% | binding (% of control) [12] 100% | efflux inhibition (fraction of control) [13] 0.25 | inhibition [14] 5% | differentiation response [15] 9.49%

CCN(CC)CCNc1ccc(CO)c2sc3ccccc3c(=O)c12
47.8%: double positive events [6]
inactive: percent of DMSO control GFP [1] 104% | GFP response vs DMSO [2] 109% | percent response of DMSO control [3] 112% | GFP response vs DMSO [4] 112% | GFP response, % of DMSO [5] 103% | vesicle binding response [6] 231% | inhibition [7] 21.2% | superoxide response (% of plate) [8] 109% | aptamer binding inhibition [9] -5% | inhibition [10] -0.76% | response [11] 2.76% | binding (% of control) [12] 120% | efflux inhibition (fraction of control) [13] -0.39 | inhibition [14] 8% | differentiation response [15] -8.27%

COc1ccc2c(c1)c(CC(=O)O)c(C)n2C(=O)c1ccc(Cl)cc1
inactive: percent of DMSO control GFP [1] 105% | GFP response vs DMSO [2] 96.9% | percent response of DMSO control [3] 109% | GFP response vs DMSO [4] 101% | GFP response, % of DMSO [5] 92.5% | vesicle binding response [6] 173% | inhibition [7] -25.4% | superoxide response (% of plate) [8] 109% | aptamer binding inhibition [9] 1% | inhibition [10] -6.1% | response [11] 9.1% | binding (% of control) [12] 102% | efflux inhibition (fraction of control) [13] -0.01 | inhibition [14] 10% | differentiation response [15] -13.1%
50%: double positive events [6]

Cc1ncc([N+](=O)[O-])n1CC(C)O (stereo unspecified)
inactive: percent of DMSO control GFP [1] 101% | GFP response vs DMSO [2] 103% | percent response of DMSO control [3] 103% | GFP response vs DMSO [4] 99.4% | GFP response, % of DMSO [5] 97.3% | vesicle binding response [6] 149% | inhibition [7] 8.15% | superoxide response (% of plate) [8] 100% | aptamer binding inhibition [9] 9% | inhibition [10] -6.78% | response [11] -2.48% | binding (% of control) [12] 100% | efflux inhibition (fraction of control) [13] 0.14 | inhibition [14] 8% | differentiation response [15] -9.89%
52.2%: double positive events [6]

CCOC(=O)c1ccc2[nH]c(C)c(CCC(C)=O)c(=O)c2c1
57.1%: double positive events [6]
inactive: percent of DMSO control GFP [1] 102% | GFP response vs DMSO [2] 98.9% | percent response of DMSO control [3] 109% | GFP response vs DMSO [4] 88.3% | GFP response, % of DMSO [5] 97.9% | vesicle binding response [6] 228% | inhibition [7] 0.69% | superoxide response (% of plate) [8] 91.5% | aptamer binding inhibition [9] 1% | inhibition [10] 1.85% | response [11] 6.01% | binding (% of control) [12] 108% | efflux inhibition (fraction of control) [13] -0.12 | inhibition [14] 6% | differentiation response [15] -11.5%

COC(=O)c1ccc(=O)n(Cc2ccco2)c1
58.2%: double positive events [6]
inactive: percent of DMSO control GFP [1] 94.7% | GFP response vs DMSO [2] 92.8% | percent response of DMSO control [3] 97.9% | GFP response vs DMSO [4] 92.3% | GFP response, % of DMSO [5] 96.9% | vesicle binding response [6] 166% | inhibition [7] -6.77% | superoxide response (% of plate) [8] 86.5% | aptamer binding inhibition [9] -2% | inhibition [10] -1.44% | response [11] -0.2% | binding (% of control) [12] 94.6% | efflux inhibition (fraction of control) [13] -0.16 | inhibition [14] 12% | differentiation response [15] -8.27%

CN1C(=O)C(O)(CC(=O)c2ccccc2O)c2cc(Br)ccc21 (stereo unspecified)
57.7%: double positive events [6]
inactive: percent of DMSO control GFP [1] 100% | GFP response vs DMSO [2] 107% | percent response of DMSO control [3] 109% | GFP response vs DMSO [4] 115% | GFP response, % of DMSO [5] 106% | vesicle binding response [6] 199% | inhibition [7] 16.6% | superoxide response (% of plate) [8] 101% | aptamer binding inhibition [9] 0% | inhibition [10] 4.33% | response [11] 0.66% | binding (% of control) [12] 99% | efflux inhibition (fraction of control) [13] -0.09 | inhibition [14] 9% | differentiation response [15] 7.87%

O=C(CCCN1CCC(O)(c2ccc(Cl)cc2)CC1)c1ccc(F)cc1
62.6%: double positive events [6]
inactive: percent of DMSO control GFP [1] 101% | GFP response vs DMSO [2] 99.3% | percent response of DMSO control [3] 91.9% | GFP response vs DMSO [4] 86.8% | GFP response, % of DMSO [5] 93.7% | vesicle binding response [6] 48.6% | inhibition [7] 9.92% | aptamer binding inhibition [9] -3% | response [16] -2.5% | inhibition [10] 13.3% | response [11] -1.24% | binding (% of control) [12] 105% | efflux inhibition (fraction of control) [13] 0.27 | inhibition [14] 21% | differentiation response [15] 15.9%

CNCCCC12CCC(c3ccccc31)c1ccccc12
inactive: percent of DMSO control GFP [1] 101% | GFP response vs DMSO [2] 107% | percent response of DMSO control [3] 90.8% | GFP response vs DMSO [4] 95.3% | GFP response, % of DMSO [5] 96.7% | vesicle binding response [6] 234% | inhibition [7] 11% | aptamer binding inhibition [9] -11% | response [16] 28.2% | inhibition [10] 3.24% | response [11] 2% | binding (% of control) [12] 103% | efflux inhibition (fraction of control) [13] 0.33 | inhibition [14] -7% | differentiation response [15] 18.8%
66.4%: double positive events [6]
